Test results taken from PubChem BioAssay (NCI).
About 83,000 compounds went through this panel and 20% of them were active in at least one assay; those are over-represented in the sample as a whole.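 Negative percent growth values reflect cell death: -40 means 40% of the cells present at the start died, and -100 means all died.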 A number with no mark means an inactive call. Active and inactive are the calls of the source. Rule for the calls: active = growth percent below 10; inactive = the rest.

Key:
Test in all cases: NCI-60 one-dose screen, 48 h (100 = growth as untreated, 0 = no growth, -100 = all killed)
Settings in all cases: 10 µM unless noted
SR leukemia = system: SR leukemia
RPMI-8226 leukemia = system: RPMI-8226 leukemia
OVCAR-8 ovarian = system: OVCAR-8 ovarian
OVCAR-5 ovarian = system: OVCAR-5 ovarian
OVCAR-4 ovarian = system: OVCAR-4 ovarian
SK-OV-3 ovarian = system: SK-OV-3 ovarian
IGROV1 ovarian = system: IGROV1 ovarian
HS 578T breast = system: HS 578T breast
NCI/ADR-RES ovarian = system: NCI/ADR-RES ovarian

Row | SMILES | growth (SR leukemia) | growth (RPMI-8226 leukemia) | growth (OVCAR-8 ovarian) | growth (OVCAR-5 ovarian) | growth (OVCAR-4 ovarian) | growth (SK-OV-3 ovarian) | growth (IGROV1 ovarian) | growth (HS 578T breast) | growth (NCI/ADR-RES ovarian)
1 | Nc1nc(-c2cccc([N+](=O)[O-])c2)c(N=Nc2cccc(Cl)c2)s1 | 31.4% | 46.6% | 41.4% | 64.3% | 49.2% | 42.7% | 33.8% | 55% | 38.9%
2 | C#C[C@]1(O)CC[C@H]2[C@@H]3CC=C4c5sc(Nc6cc(Cl)ccn6)nc5CC[C@]4(C)[C@H]3CC[C@@]21C | 4.56% (active) | -22.9% (active) | 48.7% | 47.5% | 68.1% | -1.88% (active) | 40.1% | -3.53% (active) | 34.7%
3 | COc1ccc(-c2nnc(/N=C3/C(=O)Nc4ccc(Br)cc43)o2)cc1 | 97.8% | 96.2% | 99.9% | 107% | 101% | 108% | 91.9% | 116% | 102%
4 | CCN1C(=O)N(CC)C2SC(N/N=C/c3cccs3)=NC21 (configuration not stated) | 15.1% | 23.3% | -4.75% (active) | 43.6% | 62.5% | 31.9% | 23.7% | 15.4% | -0.335% (active)
5 | COc1cc(/C=C/C(=O)c2ccc(N3CCN(C)CC3)cc2)ccc1F | 28.3% | 28.4% | 88.9% | 81.6% | 75.9% | 99.3% | 56.6% | 104% | 82.8%
6 | CC1CCN(S(=O)(=O)c2ncsc2-c2ccccc2)CC1 | 55.7% | 25.5% | 101% | 94.8% | 88.5% | 95% | 94.2% | 40.3% | 90%
7 | O=C1CSC(=O)N1Cc1cc2ccccc2nc1Cl | 98.2% | 98.8% | 98.7% | 101% | 99.2% | 110% | 99.9% | 97.1% | 105%
8 | CN1CCN(c2nc(-c3csc(-c4ccncc4)n3)cc3ccccc23)CC1 | -18.2% (active) | 47.1% | 84% | 76.1% | 84.9% | 86.4% | 56.8% | 66.1% | 68%
9 | CNC(=O)c1cc(Oc2ccc3nc(NC(=O)c4ccc(CN5CCCN(C)CC5)c(C(F)(F)F)c4)sc3c2)ccn1 | -59.8% (active) | -31.1% (active) | 32.4% | 53.6% | 52.3% | 80.3% | 60.6% | -1.04% (active) | 60.6%
10 | CCc1ccc(NC(=O)N[C@@H](Cc2cccc(F)c2)C(=O)N[C@@H]2C(=O)N3CCC[C@H]3C(=O)N3CCCC[C@H]3C(=O)N[C@@H](CO)C(=O)N3C[C@H](C)C[C@H]3C(=O)O[C@H]2C)c(F)c1 | 31.4% | 20.3% | 20.9% | 36.4% | 24.6% | 21.8% | 39.5% | 35.5% | 60.6%
11 | CC1(COc2ccc3ncc(C#Cc4cncc(C(=O)Nc5cc(C(C)(C)C)on5)c4)n3n2)COC1 | 34% | 47.3% | 35.5% | 55.9% | 55.6% | 61.2% | 25% | 15.1% | 22.2%
12 | COc1ccc(NC(=O)[C@H](C)NC(=O)OC(C)(C)C)cc1C(=O)Nc1cccc(-c2cc(=O)c3c(OC)c(OC)c(OC)cc3o2)c1 | 8.47% (active) | -39.4% (active) | -27.5% (active) | 3.94% (active) | 21.3% | -17.8% (active) | 11.5% | -9.5% (active) | 61.4%
13 | COc1ccc(Cn2cc3c(c2-c2ccccc2)CCCc2cnoc2-3)cc1[N+](=O)[O-] | 32.6% | 59% | 80.2% | 93.4% | 68.8% | 74.8% | 64% | 64.3% | 42.5%
14 | COc1ccc(S(=O)(=O)NCCCNc2nccc(-n3cnc4ccccc43)n2)cc1 | 77.6% | 78.6% | 93.7% | 99.6% | 77.4% | 96.2% | 91.4% | 84.8% | 105%
15 | COc1cc(/C=N/n2cnc3oc(-c4ccccc4)cc3c2=N)cc(CN2CCCCC2)c1O | 28.9% | -30.4% (active) | -38.7% (active) | -81% (active) | -63.1% (active) | 105% | -82.5% (active) | -35.9% (active) | -0.827% (active)
16 | CSc1nccc(-c2c(-c3ccc(F)c(OCc4ccc(F)cc4)c3)nc3sccn23)n1 | 73.4% | 53.2% | 84.4% | 95.4% | 61.8% | 71.4% | 55.8% | 88.2% | 73.6%
17 | O=C1Nc2cc(OC(F)(F)F)ccc2Oc2ccc(-c3ccnc(N4CC[C@H](O)C4)c3)cc21 | -6.83% (active) | 17% | -14.4% (active) | 25.5% | 48.5% | 27.1% | 16.8% | 24.5% | 9.76% (active)
18 | CCOP(=O)(OCC)OC[C@]12CCC(C)(C)C[C@H]1C1=CC[C@@H]3[C@@]4(C)C/C(=C\c5cccnc5)[C@H](OP(=O)(OCC)OCC)C(C)(C)[C@@H]4CC[C@@]3(C)[C@]1(C)CC2 | 3.36% (active) | -10.3% (active) | 28.9% | 50.1% | 27.6% | 34.8% | 42.6% | 61.1% | 52.3%
19 | C#CCOc1ccc(/C=N/Nc2nc(-c3cc(Cl)ccc3Cl)cs2)cc1 | 87.8% | 76.8% | 93.5% | 99.5% | 52.8% | 97.9% | 64.4% | 98.3% | 95%
20 | COc1ccc(-c2ccnc3c(C#N)c(Nc4ccccc4)nn23)cc1OC | 73.8% | 78.3% | 85.2% | 83.2% | 103% | 100% | 96.1% | 84% | 85.5%
21 | O=C(N/N=C\c1ccc(Cl)cc1)c1ccc2nc(-c3ccc(Br)cc3)[nH]c2c1 | -8.2% (active) | -8.35% (active) | -14.4% (active) | 36.8% | -44.1% (active) | 79.1% | -43.6% (active) | 15.6% | 35.7%
22 | CCc1ccc(NC(=O)N[C@@H](Cc2cccc(F)c2)C(=O)N[C@@H]2C(=O)N3CCC[C@H]3C(=O)N3CCCC[C@H]3C(=O)N[C@@H](C)C(=O)N3C[C@H](C)C[C@H]3C(=O)O[C@H]2C)c(F)c1 | 21.2% | 12.3% | 23.1% | 23.9% | 23.9% | 24.9% | 35.9% | 26.3% | 18.4%
23 | O=C1Nc2ccc(Cl)cc2/C1=C/c1ccc(OCc2ccc(F)cc2)cc1 | 101% | 69.8% | 98.5% | 94% | 97.5% | 101% | 100% | 101% | 80.5%
24 | CC(C)Sc1nc(NC2CC2)c(C#N)c(-c2ccccc2)n1 | 96.5% | 91% | 84.9% | 84.4% | -8.11% (active) | 78.6% | 19.8% | 68.7% | 74.5%
25 | CC(C)=CCC[C@](C)(O)[C@H]1CC[C@]2(C)[C@@H]1CC[C@@H]1[C@@]3(C)CCC(NC(=O)c4ccccc4C(=O)O)C(C)(C)[C@@H]3CC[C@]12C (some centres not stated) | 86.9% | 90.9% | 96.3% | 94.9% | 105% | 104% | 102% | 89.2% | 98.3%
26 | Clc1ccc(-c2csc(Nc3cccc(Nc4csc(-c5ccc(Cl)cc5)n4)c3)n2)cc1 | 96.8% | 86.3% | 87.3% | 77.5% | 76.5% | 79.3% | 50.6% | 73.4% | 79.5%
27 | Cc1cc(C(=O)Nc2ccc(SC#N)cc2)c(C)o1 | 5.44% (active) | 83.1% | 98.3% | 115% | 104% | 111% | 88.9% | 112% | 100%
28 | CN1CCN(c2ccc(C(=O)Nc3cccc(-c4cn(-c5ccc(S(N)(=O)=O)cc5)nn4)c3)cc2C(F)(F)F)CC1 | -1.19% (active) | 10.7% | 86.7% | 84.3% | 84.8% | 102% | 86.9% | 71% | 101%
